From PubChem BioAssay
FMDV antiviral = foot and mouth disease virus antiviral activity. hit rate 1.2% among 410,000. AID 1159524. Potency, µM (highest dose often 57.9 µM), usual class: inhibitors. FMDV antiviral cell-based qHTS; calls by dose curve; tested in HEK293T cells; note: read-out not given here; nearly all actives have a fitted effect of over 45% in size
HCV inhibitor = HCV inhibition. Huh7.5.1 HCVcc-Cre infection, luciferase reporter, 44 h. Potency, µM (highest dose often 41.8 µM), actives largely listed as inhibitors. hit rate 3.4% among 340,000. AID 651820
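After 44 h co-culture of compound, cells and HCVcc-Cre (~0.5 moi), substrate is added for 15 min at room temperature and luciferase measured over 15 sec. Cells were seeded at 1,000/well and pre-cultured 4 h.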
AmpC detergent = AmpC beta-lactamase inhibition with detergent present; hit rate 0.041% among 370,000; P00811; Potency, µM (top dose mostly 114 µM), actives largely listed as inhibitors; AmpC hydrolysis of nitrocefin, absorbance 480 nm, 0.01% Triton; note: nearly all actives have a fitted effect of over 25% in size
Target sequence (P00811 whole entry, looked up): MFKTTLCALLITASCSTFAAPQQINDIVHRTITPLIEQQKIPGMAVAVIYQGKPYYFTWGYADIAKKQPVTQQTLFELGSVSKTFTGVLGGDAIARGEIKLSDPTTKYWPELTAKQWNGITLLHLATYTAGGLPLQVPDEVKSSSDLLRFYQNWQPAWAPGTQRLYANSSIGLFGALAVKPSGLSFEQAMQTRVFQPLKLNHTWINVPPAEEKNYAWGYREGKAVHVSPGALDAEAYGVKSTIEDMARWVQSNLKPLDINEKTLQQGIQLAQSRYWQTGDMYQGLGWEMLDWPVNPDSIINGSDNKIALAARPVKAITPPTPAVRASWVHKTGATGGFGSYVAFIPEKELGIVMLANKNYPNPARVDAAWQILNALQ
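AmpC (5.3 nM in the dispensed reagent) in 20 mM phosphate pH 7.0 with 0.01% (detergent screen) or 0.0001% Triton X-100 was preincubated with compounds for 15 min at room temperature. Nitrocefin was then added from an 800 uM solution, and hydrolysis was followed at 480 nm.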
AmpC inh no detg = blocks E. coli AmpC beta-lactamase in detergent-free assay; AmpC nitrocefin hydrolysis, absorbance 480 nm, 0.0001% Triton; Potency, µM (series often up to 57.1 µM), hits mostly inhibitors; hit rate 0.52% among 330,000; AID 485341; note: nearly all actives have a fitted effect of over 20% in size
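20 mM phosphate pH 7.0 + 0.01% (detergent screen) or 0.0001% Triton X-100; 5.3 nM AmpC reagent; cpd preinc 15 min RT; nitrocefin (800 uM stock) to start; A480 q20 s × 4 min; Activity was normalised to no-enzyme and no-compound control wells.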
HCMV antiviral = blocks human cytomegalovirus replication; HFF cells, HCMV-luciferase reporter, 72 h; active compounds read low; AID 1259415; hit rate 4.5% among 410,000; activity change, negative = inhibition, % at 57.5 µM; in the data active = activity change below about -60%; inconclusive = no clear call, values can overlap the other calls; inactive = above about -39%
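Compounds were evaluated in HFFs infected with an HCMV luciferase reporter virus (MOI 1 PFU/cell). Luciferase in lysates collected 72 h post infection served as the replication measure.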
Numbers stand for hits; n = inactive; u = inconclusive; x = no result given. Rows were chosen to be rich in hits. Some 7.3% of all compounds tested hit in one or more screens of this group. Unless noted, calls come from the whole dose curve; as a rule, active = well fitted curve in the direction sought with a large enough effect; inconclusive = small, poorly fitted or top-dose-only effect, or another doubt; inactive = no such curve, though single readings can be large; an effect the other way counts as inactive or inconclusive.

SMILES	FMDV antiviral	HCV inhibitor	AmpC detergent	AmpC inh no detg	HCMV antiviral
CC(=O)OCC(=O)Nc1ccc([N+](=O)[O-])cc1Cl	n	n	n	n	n
COc1ccc(NS(=O)(=O)c2ccc3oc(Nc4ccc5c(c4)OCCO5)nc3c2)cc1	n	3.98µM	u	n	-84.7
CC(Sc1ncnc2ccccc12)C(=O)Nc1ccc2c(c1)OCCO2 (stereo not drawn)	16µM	13µM	n	n	-73
CC1CCN(C(=O)CSc2nnc(CNC(=O)c3c(F)cccc3F)o2)CC1	n	n	n	n	u
CCOC(=O)c1c(NC(=O)CSc2nc3ccccc3c(=O)n2-c2ccc(F)cc2)sc(C(C)=O)c1C	n	n	n	n	n
Cc1ccc(C2(c3ccccc3)NC(=O)N(CC(=O)NC3(C#N)CCCC3)C2=O)cc1C (stereo not drawn)	n	n	n	n	-91.5
Nc1ccn(C2OC(CO)C(O)C2F)c(=O)n1 (stereo not drawn)	n	x	x	x	-82
Cc1nc(C(F)(F)F)ccc1C(=O)N1CCC1(C)C(=O)NS(=O)(=O)c1ccc(C(C)(C)C)cc1 (stereo not drawn)	n	x	x	x	-81
Cc1ccc(C2c3[nH]c4ccccc4c3CCN2C(=O)c2ccccc2Br)cc1 (stereo not drawn)	n	x	n	x	-78
CCn1c(CN2c3ccccc3Sc3ccccc32)n[nH]c1=S	n	n	n	n	-62
COc1ccc(CN2C(=O)C(n3c(C)ccc3C)c3ccccc32)cc1 (stereo not drawn)	x	x	x	x	n
CCOC(=O)c1sc(NC(=O)CSc2nc3cccnc3n2C)nc1C	n	n	n	n	n
COc1ccc2sc(N(CCCN(C)C)C(=O)c3nc4ccccc4s3)nc2c1	n	n	n	n	n
O=C(Nc1ccc(F)cc1F)c1cccc(C(=O)Nc2ccc(F)cc2F)n1	n	n	u	n	-99.1
Fc1cccc(CNc2ncnc3ccc(-c4ccc5c(c4)OCO5)cc23)c1	u	x	n	n	-92.1
CC(C)(C)c1nc(SCC(=O)NCc2ccco2)c2ccccc2n1	n	u	u	n	-88.4
COc1ccccc1-c1ccnc(-n2ncc(C(=O)N[C@H]3CCCCNC3=O)c2C2CC2)n1	n	x	x	x	x
Fc1ccc(C[n+]2c(-c3ccccc3)cc(-c3ccccc3)cc2-c2ccccc2)cc1	n	10µM	u	n	-84.3
Cc1ccc(C2c3[nH]c4ccccc4c3CCN2C(=O)CCC2CCCC2)cc1 (stereo not drawn)	n	x	n	x	-93
O=C(N/N=C/c1ccc([N+](=O)[O-])o1)c1cc2ccccc2o1	n	u	n	n	u
COC(=O)C1=C(C)NC2=C(C(=O)CCC2)C1c1cn(Cc2ccc(Cl)cc2Cl)nc1-c1ccccc1 (stereo not drawn)	n	u	u	n	-61
Cc1cc(-c2ccccc2)cc(-c2ccccc2)[n+]1CCc1ccccc1	20µM	u	n	n	-97.9
Cc1nc2cc(NC(=O)c3ccc([N+](=O)[O-])s3)ccc2s1	n	u	n	n	-94
O=C(CSc1nnnn1C1CC1)Nc1cccc(S(=O)(=O)N2CCCC2)c1	n	n	n	n	-75
O=C(c1cccnc1)C1CCCN(Cc2ccc3c(c2)CN(C(=O)c2cccs2)CCO3)C1 (stereo not drawn)	n	x	x	x	x
SMILES	FMDV antiviral	HCV inhibitor	AmpC detergent	AmpC inh no detg	HCMV antiviral
Cn1c(=O)c2c(nc(NCc3ccco3)n2CCc2ccccc2)n(C)c1=O	20µM	u	u	n	u
Cn1c(/C=C/c2ccc(Cl)cc2Cl)c([N+](=O)[O-])c(=O)n(C)c1=O	31.6µM	u	n	n	-98.0
COc1ccc(/C=C/C(=O)c2ccccc2)c(OC)c1	n	n	n	n	n
CCCCN1C(=O)/C(=C/C=C2\N(C)c3ccccc3C2(C)C)SC1=S	x	x	u	n	x
COc1ccccc1CNS(=O)(=O)c1cnc(N)nc1	n	x	n	x	u
Cc1ccc(Cl)cc1NS(=O)(=O)c1ccccc1	n	n	x	x	n
Cc1cccc(NC(=S)NC(=O)/C=C/c2ccccc2)n1	n	n	n	n	n
Cc1cc(C)c(NC(=O)COc2cccnc2[N+](=O)[O-])c(C)c1	n	n	n	n	n
COc1ccc(C)cc1NC(=O)c1sc2ncnc(N3CCN(c4ccccn4)CC3)c2c1C	n	1.41µM	n	n	n
COc1ccc(C(=O)N2CCC3(CC2)c2ccccc2[C@@H](NC(=O)c2ccccn2)[C@@H]3OC)c(O)c1	n	x	x	x	x
CN(C)CCNC(=O)c1ccc(-n2c(-c3ccccc3)cc3c2CCCC3)cc1	n	x	n	x	-92.3
Cc1ccc(C(=O)NNC(=O)Cn2nnc3ccccc32)cc1	n	n	n	n	n
CCOC(=O)Cc1csc(SCC(=O)c2c(N)n(CC(C)C)c(=O)n(C)c2=O)n1	11µM	7.9µM	u	n	n
C#C[C@]1(O)CC[C@H]2[C@@H]3CCC4=Cc5oncc5C[C@]4(C)[C@H]3CC[C@@]21C	40µM	n	x	x	n
CN(CC(=O)Nc1ccc(F)cc1)C(=O)CN1C(=O)NC2(CCCc3ccccc32)C1=O (stereo not drawn)	n	n	n	n	n
CC(=O)Nc1ccc(Sc2ncnc3scc(-c4ccccc4)c23)cc1	n	n	n	n	n
CC(=O)c1ccc(S(=O)(=O)N(C)CC(=O)N2CCCCCC2)cc1	n	n	n	n	n
C/C(O)=c1/c(=O)nc2cccc3c2=c1c1ccccc1c3=O	n	n	n	n	n
CCCCNC(=O)C(NC(=O)c1ccc(C(F)(F)F)cc1)C(=O)c1ccccc1 (stereo not drawn)	n	x	x	x	n
Cc1cc2n(n1)C(c1ccc(N(C)C)cc1)Nc1ccccc1-2 (stereo not drawn)	n	u	n	n	n
Cc1nc(NC(=O)c2cc3c(s2)CCCCC3)sc1C(=O)N(C)C	n	11.2µM	u	n	n
Cc1ccc(S(=O)(=O)c2ncccc2[N+](=O)[O-])cc1	20µM	u	n	n	-101.5
Cc1cc(C)c(S(=O)(=O)/N=C2\C=CC(=O)C(Cl)=C2)c(C)c1	n	n	u	5µM	x
COc1cc(Nc2nc(SCc3ccccc3F)nc3ccccc23)cc(OC)c1	n	x	n	x	n
Cc1ccc(Nc2c(-c3ccccn3)nc3ccc(Br)cn23)cc1	n	x	n	x	n
SMILES	FMDV antiviral	HCV inhibitor	AmpC detergent	AmpC inh no detg	HCMV antiviral
O=C(CN1CCCCC1)Nc1ccc(C(F)(F)F)cc1Cl	n	n	n	n	-70.4
S=C1SCN(Cc2cccnc2)CN1Cc1ccccc1	n	u	n	n	-94
CCCCOc1ccc(CNC(=O)c2cccc(NC(=O)N3CCSc4ncccc43)c2)cc1	22µM	x	n	x	n
O=C1NCCOC(=O)[C@@H](Cc2ccc(F)cc2)CC/C=C/C[C@H]1CC(=O)N(CCO)Cc1ccccc1	u	11µM	x	n	n
CN1CCC(N(C)C(=O)c2ccc(Cl)c(S(=O)(=O)Nc3cc(Cl)ccc3Cl)c2)CC1	n	n	n	n	n
C[C@@H](C(=O)Nc1ccc2c(c1)OCO2)n1c(=O)[nH]c2ccccc2c1=O	n	n	n	n	n
